# Test results reported in PubChem BioAssay.
# What was measured:
# Assay in all cases: inhibition of PEG-3 promoter-driven reporter – cell-based, HeLa, luciferase, CREF/GAPDH counter-screen panel, dose response (AID 624167)
# PEG-3 [1] = target: PEG-3 (UniProt Q6IN02); conditions: CREF/GAPDH counter-screens; HeLa PEG-Prom luciferase reporter, overnight, run 1, dose range 1, at 100 µM (top of the series) unless noted
# PEG-3 [2] = target: PEG-3 (UniProt Q6IN02); conditions: CREF/GAPDH counter-screens; HeLa PEG-Prom luciferase reporter, overnight, run 2, dose range 1, at 100 µM (top of the series) unless noted
# Rat fibroblasts (CREF) [3] = conditions: CREF/GAPDH counter-screens; run 1, dose range 1, at 100 µM (top of the series)
# Rat fibroblasts (CREF) [4] = conditions: CREF/GAPDH counter-screens; run 2, dose range 1, at 100 µM (top of the series)
# Sequence of PEG-3 (Q6IN02 whole entry, looked up): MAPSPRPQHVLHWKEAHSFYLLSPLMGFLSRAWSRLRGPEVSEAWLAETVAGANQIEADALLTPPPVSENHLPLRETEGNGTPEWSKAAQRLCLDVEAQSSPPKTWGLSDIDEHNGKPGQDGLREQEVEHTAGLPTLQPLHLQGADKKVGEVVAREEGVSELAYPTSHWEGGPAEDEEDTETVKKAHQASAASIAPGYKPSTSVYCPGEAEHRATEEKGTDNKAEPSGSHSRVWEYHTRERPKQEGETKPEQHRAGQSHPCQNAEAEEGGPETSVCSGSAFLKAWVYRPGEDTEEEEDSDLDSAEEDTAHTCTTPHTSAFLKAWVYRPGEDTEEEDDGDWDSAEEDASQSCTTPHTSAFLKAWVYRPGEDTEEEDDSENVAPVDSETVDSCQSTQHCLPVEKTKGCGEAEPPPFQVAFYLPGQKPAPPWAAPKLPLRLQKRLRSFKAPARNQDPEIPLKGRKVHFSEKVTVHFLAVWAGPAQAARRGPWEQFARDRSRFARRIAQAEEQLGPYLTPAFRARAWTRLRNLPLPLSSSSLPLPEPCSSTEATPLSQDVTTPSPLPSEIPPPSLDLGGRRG
SMILES,inhibition (PEG-3 [1]) [%],inhibition (PEG-3 [2]) [%],inhibition (Rat fibroblasts (CREF) [3]) [%],inhibition (Rat fibroblasts (CREF) [4]) [%]
Cn1nnnc1Sc1ncnc2scc(-c3ccc4c(c3)OCO4)c12,102,97.4,–,–
Cc1ccc(C(=O)N/C(=C\c2ccc(-c3cccc([N+](=O)[O-])c3)o2)C(=O)NCCCN(C)C)cc1,102,98.8,–,–
CC(C(=O)NC1CCCC1)N(C(=O)Cn1nnc(-c2ccc(F)cc2)n1)c1ccccc1F (stereo unspecified),99.3,102,–,–
COc1ccc(-c2cc(C(=O)N(C)Cc3ccccc3F)c3ccccc3n2)cc1OC,97.1,94.9,–,–
Cc1cccc(CN2C(=O)[C@H]3Cc4c([nH]c5ccccc45)C(C)(C)N3C2=O)c1,97.5,101,–,–
CCC1CCCCN1S(=O)(=O)c1ccc(C(=O)N(CCCN(C)C)c2nc3cc4c(cc3s2)OCO4)cc1 (stereo unspecified),101,96.1,–,–
Cc1ccc(NCCN(C)C)c2c(=O)c3cc(O)ccc3sc12,97.5,102,–,–
N#C/C(=C\c1cccc([N+](=O)[O-])c1)C(=O)NCc1ccc(Cl)cc1,99.3,101,–,–
Cc1cccc2c1-c1sc(C(=O)NCCCN3CCCC(C)C3)cc1CO2 (stereo unspecified),99.3,98.5,–,–
CN(C)CCNc1ccc2nnn3c4ccc(O)cc4c(=O)c1c23,102,98,–,–
CC(=O)c1ccc(Nc2nc(C(N)Cc3ccc(Cl)cc3)cs2)cc1 (stereo unspecified),99.5,98.2,–,–
Cc1ccc(C(=O)N2CCN(c3ccc([N+](=O)[O-])c(NCc4cccnc4)c3)CC2)cc1,48.8,47.4,–,–
O=C(CCN1C(=O)/C(=C/c2ccc(F)cc2)SC1=S)N[C@@H](CO)Cc1ccccc1,36.9,72,–,–
CN(C)CC1CCC/C(=C/c2ccc(Cl)cc2)C1=O (stereo unspecified),102,98.7,–,–
Cc1nn(-c2nc3ccccc3[nH]2)c(=O)c2ccccc12,97.5,96.4,100,101
O=C(Nc1ccc(Cc2ccncc2)cc1)c1ccc([N+](=O)[O-])o1,99.1,101,100,99.5
CCOc1ccc2c(ccc(/C=C/c3cc(C)c4cccnc4c3O)[n+]2C)c1,101,99.4,98.8,98.5
Cc1ccc(/C=C2\SC(=S)N(CCCC(=O)Nc3ccccn3)C2=O)cc1,88,94.2,-11.8,-1.96
O=c1oc2ccccc2cc1-c1cn2ccccc2n1,92.7,94.2,94.6,93.7
O=C(O)c1cccc(COc2ccc(CO)cc2Cl)c1,97.3,102,91.5,91.1
CC(=O)c1ccc(-c2cnc3c(NC=O)cc(-c4ccccc4Oc4ccccc4)cn23)cc1,38.3,56.6,-25.1,94.9
